A short description of experiment [1]: sensitizers of A549 cells to miR-34 induction, primary screen, imaging, A549 dox-inducible miR-34, nuclei and caspase counts (AID 1347080). Further: test concentration not given here. The note with it: A549 miR-34 inducible, Hoechst nuclei count, 48 h.
The nature of experiment [2]: survival rescue of mitochondrial mutant cells in low glucose, primary screen, MELAS cybrids, Rieske KO mouse fibroblasts, CellTiter-Glo (AID 1508586;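 active means mean z-score across replicates of 1.96 or higher in either the MELAS or the Rieske mutant cell line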;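 further: test concentration not given here; z relative to plate mean and SD of compound and empty wells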).
Experiment [3] can be described thus: viability rescue of complex I mutant cybrids, primary screen, cell-based, galactose medium, ATP luminescence (AID 1645843;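 active means z-score of at least 1.8 in each of two replicates, scored against plate mean and spread of sample wells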;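 further: positive z means more ATP and so rescue of galactose-driven cybrid death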). The note with it: complex I mutant cybrid cells, 72 h, stronger effect = higher value.
[4] abbreviates: stronger effect = lower value, cell number ratio, induced over uninduced.
Where [5] appears, read: measured here: relative caspase fold change +Dox/-Dox.
Setting [6] is: measured here: total cells with miR-34 induction, stronger effect = lower value.
The mark [7] stands for this setting: measured here: total cells without miR-34 induction.
Where [8] appears, read: MELAS cybrid survival, CellTiter-Glo 48 h, stronger effect = higher value.
Where [9] appears, read: Rieske KO mouse fibroblast survival, CellTiter-Glo 72 h.

The structures appear in SMILES notation. Values joined by “and” are separate entries in the source; they are usually repeats but may differ in a detail not shown here. Equal entries are not always repeated. The source holds several records for some structures; these can differ, active in one and inactive in another. Active and inactive are the calls of the source.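 How the source made its calls, unless noted: active means compounds whose cell count with miR-34 switched on is under 0.7 times the count with it off; inactive means the rest.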

Consider `COc1ccc(CCNCC(O)COc2cccc(C)c2)cc1OC` (stereo not given), for which the fold change in experiment [1] (setting [4]) was 0.915 (inactive); in experiment [1] (setting [5]), 0.555. Further, the cell count was determined as 8400 in experiment [1] (setting [6]) and 9170 in experiment [1] (setting [7]). Besides, the figures for the z-score in experiment [2] (setting [8]), in experiment [2] (setting [9]) and in experiment [3] were -1.33 (inactive), 0.533 and -0.99 (inactive), respectively.

As for `Nc1nc(NC(Cn2ccnc2)c2ccccc2)c2cn[nH]c2n1` (stereo not given), the fold change in experiment [1] (setting [4]) was 0.958 (inactive); in experiment [1] (setting [5]) it was 1.04. Further, the cell count in experiment [1] (setting [6]) amounted to 9810; in experiment [1] (setting [7]), 10200. The figures for the z-score in experiment [2] (setting [8]), in experiment [2] (setting [9]) and in experiment [3] were -0.353 (inactive), -0.318 and -0.495 (inactive), respectively.

As to `CC(Nc1nc(N)nc2[nH]ncc12)c1ccc(Cl)cc1` (stereo not given), the fold change in experiment [1] (setting [4]) was 0.895 (inactive); in experiment [1] (setting [5]), 1.28. The cell count is 7110 in experiment [1] (setting [6]) and 7940 in experiment [1] (setting [7]). For the same compound, the figures for the z-score in experiment [2] (setting [8]), in experiment [2] (setting [9]) and in experiment [3] were -0.461 (inactive), -0.503 and -0.575 (inactive), respectively.

Consider `COc1cc(N2CCN(Cc3ccccc3F)C(=O)C2)ncn1`, for which the values for the fold change in experiment [1] (setting [4]) and in experiment [1] (setting [5]) were 0.848 (inactive) and 1.97, respectively. Besides, the cell count in experiment [1] (setting [6]) came to 6780; in experiment [1] (setting [7]), 7990. The figures for the z-score in experiment [2] (setting [8]), in experiment [2] (setting [9]) and in experiment [3] were -0.24 (inactive), -0.349 and -0.475 (inactive), respectively.

Turning to `O=C(Nc1n[nH]c(Cc2ccccc2)n1)N1CCN(c2ncncn2)CC1`, the results for the fold change in experiment [1] (setting [4]) and in experiment [1] (setting [5]) were 0.914 (inactive) and 1.11, respectively. In addition, the cell count in experiment [1] (setting [6]) was 9380; in experiment [1] (setting [7]), 10300. Further, the z-score in experiment [2] (setting [8]) is 0.379; in experiment [2] (setting [9]) it was 4.03; in experiment [3], 0.44 (inactive).

As for `CCOC(=O)C1=C(C)NC(C)=C(C(=O)OCC)C1c1ccccc1C=CC(=O)OC(C)(C)C`, the fold change in experiment [1] (setting [4]) is 0.635 (active) and 0.971 (inactive); in experiment [1] (setting [5]), 1.57 and 0.602. In addition, the cell count in experiment [1] (setting [6]) was 2050 and 7220; in experiment [1] (setting [7]) it was 3220 and 7430. For the same compound, the z-score is -0.107 (inactive) in experiment [2] (setting [8]), -0.188 in experiment [2] (setting [9]) and -1.44 (inactive) in experiment [3].

`CCn1c2ccccc2c2cc(CNC)ccc21`: the fold change in experiment [1] (setting [4]) was 0.848 (inactive); in experiment [1] (setting [5]) it was 0.773. Besides, the cell count amounted to 7330 in experiment [1] (setting [6]) and 8640 in experiment [1] (setting [7]). Besides, the z-score in experiment [2] (setting [8]) is 0.644 (inactive); in experiment [2] (setting [9]) it was -0.0619; in experiment [3], -0.915 (inactive).

As to `CC[C@H](C)C(=O)O[C@H]1C[C@H](O)C=C2C=C[C@H](C)[C@H](CC[C@@H]3C[C@@H](O)CC(=O)O3)[C@H]21`, the fold change in experiment [1] (setting [4]) was 0.872 (inactive); in experiment [1] (setting [5]), 2.14. Besides, the cell count amounted to 9300 in experiment [1] (setting [6]) and 10700 in experiment [1] (setting [7]). The z-score in experiment [2] (setting [8]) is 0.0534 (inactive); in experiment [2] (setting [9]), -0.0126; in experiment [3], 0.555 (inactive).

Turning to `c1ccc(NCc2cccnc2)cc1`, the fold change in experiment [1] (setting [4]) was 0.876 (inactive); in experiment [1] (setting [5]) it was 1.56. The cell count in experiment [1] (setting [6]) came to 8370; in experiment [1] (setting [7]), 9560. The z-score in experiment [2] (setting [8]) was -0.153 (inactive); in experiment [2] (setting [9]), -0.0248; in experiment [3] it was 0.545 (inactive).

For the compound `COc1cc(CC2COC(=O)C2Cc2ccc(O)c(OC)c2)ccc1O` (stereo not given), the fold change in experiment [1] (setting [4]) is 0.888 (inactive); in experiment [1] (setting [5]), 0.681. The values for the cell count in experiment [1] (setting [6]) and in experiment [1] (setting [7]) were 8440 and 9500, respectively. For the same compound, the figures for the z-score in experiment [2] (setting [8]), in experiment [2] (setting [9]) and in experiment [3] were -1.09 (inactive), -0.0925 and -0.07 (inactive), respectively.

Turning to `COc1cccc2ncn(Cc3nc4ccccc4o3)c(=O)c12`, the fold change is 0.951 (inactive) in experiment [1] (setting [4]) and 1.68 in experiment [1] (setting [5]). The cell count in experiment [1] (setting [6]) worked out at 8290; in experiment [1] (setting [7]), 8720. The figures for the z-score in experiment [2] (setting [8]), in experiment [2] (setting [9]) and in experiment [3] were -0.0437 (inactive), -0.268 and -0.545 (inactive), respectively.

Take `Cc1cc(C)n(CCCNc2ncc(C)c(-c3cnn(C)c3)n2)n1`: the fold change in experiment [1] (setting [4]) is 0.893 (inactive); in experiment [1] (setting [5]), 1.21. The cell count in experiment [1] (setting [6]) was 8360; in experiment [1] (setting [7]), 9370. In addition, the z-score in experiment [2] (setting [8]) is -0.406 (inactive); in experiment [2] (setting [9]), 0.144; in experiment [3] it was -0.54 (inactive).

Regarding `CCC(C)n1ncn(-c2ccc(N3CCN(c4ccc(OCC5CO[C@](Cn6cncn6)(c6ccc(Cl)cc6Cl)O5)cc4)CC3)cc2)c1=O` (stereo not given in full), the fold change in experiment [1] (setting [4]) was 0.844 (inactive) and 0.945 (inactive); in experiment [1] (setting [5]), 0.375 and 1.03. The cell count in experiment [1] (setting [6]) is 6320 and 8160; in experiment [1] (setting [7]), 7490 and 8630. In addition, the z-score is 0.58 (inactive) and -0.288 (inactive) in experiment [2] (setting [8]); -0.239 and 0.0468 in experiment [2] (setting [9]); -2.34 (inactive) in experiment [3].

Turning to `NS(=O)(=O)c1ccc(C(=O)NCc2ccccc2)cc1`, the fold change in experiment [1] (setting [4]) is 0.871 (inactive); in experiment [1] (setting [5]) it was 0.5. Further, the cell count in experiment [1] (setting [6]) was 8310; in experiment [1] (setting [7]), 9540. Besides, the values for the z-score in experiment [2] (setting [8]), in experiment [2] (setting [9]) and in experiment [3] were 0.51 (inactive), -0.575 and 0.795 (inactive), respectively.

As to `O=C(O)Cc1ccc(O)c([N+](=O)[O-])c1`, the fold change in experiment [1] (setting [4]) is 0.901 (inactive); in experiment [1] (setting [5]) it was 0.986. Also, the cell count in experiment [1] (setting [6]) stood at 8450; in experiment [1] (setting [7]), 9380. In addition, the values for the z-score in experiment [2] (setting [8]), in experiment [2] (setting [9]) and in experiment [3] were 0.677 (inactive), 0.189 and 1 (inactive), respectively.

Turning to `COc1cc(F)ccc1C(=O)N1CCc2[nH]nc(Cc3ccccc3)c2C1`, the fold change was 0.845 (inactive) in experiment [1] (setting [4]) and 1.46 in experiment [1] (setting [5]). In addition, the cell count came out at 6700 in experiment [1] (setting [6]) and 7930 in experiment [1] (setting [7]). Also, the z-score in experiment [2] (setting [8]) is 0.33 (inactive); in experiment [2] (setting [9]), 0.986; in experiment [3] it was -0.125 (inactive).

For the compound `CN(C)C(=O)CN(C)C(=O)c1cccc(Nc2ncnc3c2cnn3C)c1`, the fold change is 0.866 (inactive) in experiment [1] (setting [4]) and 1.54 in experiment [1] (setting [5]). In addition, the cell count turned out to be 8650 in experiment [1] (setting [6]) and 9990 in experiment [1] (setting [7]). Also, the z-score was 0.0352 (inactive) in experiment [2] (setting [8]), -0.276 in experiment [2] (setting [9]) and -0.525 (inactive) in experiment [3].

Take `CC(NC(=O)OCc1ccccc1)C(=O)O` (stereo not given): the fold change was 0.909 (inactive) in experiment [1] (setting [4]) and 0.337 in experiment [1] (setting [5]). Moreover, the figures for the cell count in experiment [1] (setting [6]) and in experiment [1] (setting [7]) were 9090 and 10000, respectively. Moreover, the z-score in experiment [2] (setting [8]) is 0.137 (inactive); in experiment [2] (setting [9]), 0.148; in experiment [3], 0.185 (inactive).

For `CC1(C)CC(Nc2nccc(-c3cnn(-c4ccccc4)c3)n2)CC(C)(C)N1`, the fold change was 0.881 (inactive) in experiment [1] (setting [4]) and 3.09 in experiment [1] (setting [5]). In addition, the results for the cell count in experiment [1] (setting [6]) and in experiment [1] (setting [7]) were 4870 and 5530, respectively. Besides, the z-score is -0.228 (inactive) in experiment [2] (setting [8]), 0.372 in experiment [2] (setting [9]) and 3.44 (active) in experiment [3].

On to `COc1ccc(CN2CCN(c3nccc(-c4cn(C)nc4C)n3)CC2=O)cc1`, for which the values for the fold change in experiment [1] (setting [4]) and in experiment [1] (setting [5]) were 0.778 (inactive) and 1.57, respectively. In addition, the cell count in experiment [1] (setting [6]) turned out to be 4640; in experiment [1] (setting [7]), 5960. The values for the z-score in experiment [2] (setting [8]), in experiment [2] (setting [9]) and in experiment [3] were 4.51 (active), 2.53 and -0.37 (inactive), respectively.
